Measured values: the supplement of paper PMC3334620
The full ranking holds about 33,000 sequences; the median of “E-score (-0.5 to 0.5)” is about -0.0034, and the highest 2% start at about 0.25. Only a selection was taken, and the highest values are over-represented in it overall.

molecular target: T1, Yap3 (UniProt P38749); assay: PBM E-score (8-mer binding enrichment) (E-score (-0.5 to 0.5)); higher = stronger / more preferred TF binding; conditions: protein concentration: 100 nM; construct: GST-full length
T1 sequence: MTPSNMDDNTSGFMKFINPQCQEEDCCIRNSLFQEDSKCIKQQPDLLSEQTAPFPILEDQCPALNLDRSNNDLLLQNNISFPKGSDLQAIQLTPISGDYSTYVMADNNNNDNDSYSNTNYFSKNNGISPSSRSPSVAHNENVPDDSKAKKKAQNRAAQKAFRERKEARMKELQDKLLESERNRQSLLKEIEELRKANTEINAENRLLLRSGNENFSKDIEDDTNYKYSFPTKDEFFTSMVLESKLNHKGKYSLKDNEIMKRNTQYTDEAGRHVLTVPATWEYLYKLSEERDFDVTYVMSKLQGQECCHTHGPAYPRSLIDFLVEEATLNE
Summary of the method: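 Using PURExpress in vitro transcription/translation, GST-tagged yeast transcription factors were made in full-length or DNA-binding-domain form. These were applied at about 100-200 nM to double-stranded universal all-10-mer Agilent arrays, and bound protein was detected with fluorescent anti-GST. Scans were normalised with masliner before the Universal PBM Analysis Suite assigned E-scores to ungapped eight-base words pooled with their reverse complements.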

Sequence	PBM E-score
AAGGCTTA	0.0457
GTAAATAA	0.267
ATTCGTTA	0.25
ATTACGGA	0.295
TACTAAAA	0.255
GAAATTAA	0.342
AATTTCCG	0.237
ATAGATTA	0.348
AATCGAAA	0.0602
ACAGACAG	0.0669
GTTATGAA	0.172
ACACCACC	-0.209
CCCCCTAA	-0.291
AGTGGCCG	-0.119
ATGGATAG	0.0546
AACACTGC	0.186
CAAGCTAA	-0.0766
ACGAACCC	-0.133
TATAAAAA	0.265
ACCAAAAA	0.277
AAAATATT	0.318
AACTTCGG	0.13
AACTATAG	0.0554
GTAATTCA	0.177
CTCGAACC	-0.0728

Sequence	PBM E-score
CAGTTTGC	0.124
CATTAATA	0.193
CAAATAAA	0.197
CAACATAG	0.144
GATTGGTA	0.305
CAGGTGGG	-0.0568
GCGTTGCA	-0.112
ATTTATTG	0.0964
ATTGAATA	0.256
AATGGAGG	-0.119
TGGGGACA	-0.0974
AATTAAGA	0.154
AATTGTTG	0.0159
CAATTCCA	-0.102
GTAGACCA	-0.0918
CTATATCA	0.264
TGCTAGAA	-0.0446
AAACGGAT	0.277
TCCTTTCA	0.062
CATCTACG	-0.0208
CATTGGTA	0.0377
GTAATTAC	0.306
CATCAACA	0.255
TAATTTCA	0.309
ATATGATC	0.294

Sequence	PBM E-score
ATTATCAG	0.0829
GATACTGA	0.0116
CATTGAAC	0.07
GACATTCC	-0.186
TATTGACA	0.0463
TAGTGGGA	-0.0516
AAATATAG	0.117
CGCCACCA	-0.25
ATCTCTCA	0.15
TATGTAAA	0.262
CCTGCGCA	-0.158
CGTATAAA	0.156
TGTACCAA	0.0503
ACTTAGGG	-0.112
GGAAAGCA	0.018
GAAATGCC	0.0869
AAAGAGCA	0.132
GCATGATA	0.184
CTGCTGGA	-0.158
ACCTAGGG	-0.0254
ACGGCGCA	0.0681
CCAGGGAA	-0.188
TTATAAAA	0.256
ATAATAAA	0.277
CTAAATTA	0.212

Sequence	PBM E-score
ATATATCA	0.118
TTTATAAA	0.277
ACTTATAT	0.29
ATGTGCAA	0.059
ATTATTTG	0.197
TAACCCGA	-0.0757
CCAATTAG	0.177
AGAGGTAA	-0.0121
GTGAGCTA	0.0321
GTATCTTA	0.267
TTCTGAAA	0.145
AACAATAA	0.179
CGATAACA	0.097
GATAGTAA	0.11
CATCCTAG	-0.0476
GATACTAC	0.0824
AGAACAAT	0.221
CGTTCTGA	-0.106
AAAAACTC	0.072
CAGAAGCA	0.137
TCCTGTCA	-0.0145
CTACGGAA	0.068
ACCCGCAG	-0.0808
AAAATTTT	0.246
CATAACCA	0.0668

Sequence	PBM E-score
ATAATTCC	0.163
GAACCCAC	0.028
ATATTTGA	0.149
GCTGTAAC	0.0596
AACAATAT	0.329
AAAGATCT	-0.0503
CGTAGATC	0.0115
CAAATTTA	0.203
ATTAGTTA	0.291
ACCCAAAC	0.0961
CTACATAA	-0.0287
CACGCGAA	-0.0244
AATATTCA	0.223
ACCTTCAC	0.00082
GTTGCATA	-0.0298
CTTATTGA	0.0574
CCTAATTC	0.036
AGTTTGCC	0.175
TCGGGGAA	0.0864
GAAATTCC	0.0452
ATTGCAAG	0.0639
CTTGAGCA	-0.119
TAAAGTGA	0.263
CATTTTAC	0.332
GAGAACAC	-0.00708

Sequence	PBM E-score
CGCTATCC	0.0718
ATTTGTCA	0.313
ACTTCATC	0.0677
AACTAGGT	0.154
GATGGGGA	-0.0817
CATGAGTA	0.0202
ATTGTATG	0.151
GTTGTTTA	0.273
ACAAAACG	0.173
CTAAAGAA	0.0205
GCAAGTCC	-0.203
CTCGTAAC	0.177
ACGTGAAA	0.211
AGAAAGCA	0.232
CGAGAGGC	-0.258
CTACATTA	0.11
ATCGACTC	-0.161
ATAAGATG	0.176
CAATGCTG	-0.114
AAAATATA	0.19
CCTCAGGC	-0.249
GTAGTTTA	0.203
AGCAAGAT	0.14
AGTCGACC	-0.0691
AGAGCTCC	-0.275

Sequence	PBM E-score
GGGTAAAA	0.258
ATCATTAA	0.207
AAGCGCTC	-0.0695
ATTAATAA	0.405
GTACTAAA	0.21
AATGCGCA	0.295
ATACATAA	0.285
AATATGTC	0.111
CGGTCGCC	-0.2
GTTGGTAA	0.149
AATATCTC	0.263
GCTCCAGC	-0.037
CAGAACAA	0.248
GATCTTGA	0.0634
AGTTGAAC	0.00888
CTTTTGTC	0.0462
ATATAAAT	0.242
AATATCAG	0.121
AACCAGCG	-0.0042
CAGCGACG	-0.0734
CTATGGGA	-0.103
TATAGAAA	0.0802
AGGTATGG	-0.0324
GAGAGAAA	0.0853
TAATCAAA	0.285

Sequence	PBM E-score
CGATCGAC	0.14
CGGTGTGA	0.115
TCCGGTCA	0.00023
GAACAAAC	0.227
GCGATCGC	0.191
ATAAGCAA	0.137
TCGATCCA	-0.0884
GTTACCAA	0.221
GTGTAGTA	0.0243
ACAAGTAA	0.0548
ATGGCAAT	0.0617
GTCGACCA	-0.0665
ACGAATAT	0.212
ATAATATG	0.307
GACGCGCC	-0.119
CTCTCGGA	0.00281
AACGCGAA	0.298
AACTTATT	0.21
ATTACGCA	0.233
GATATTAC	0.371
CCAATTAC	0.274
ATGTAGCA	-0.00878
ATTTGACG	0.138
CGTATTAA	0.0173
TCATATAA	0.203

Sequence	PBM E-score
GGCGAAAC	0.0862
CGCGTCGA	0.0342
TTAAATAA	0.155
CAATATAG	0.218
ATCTGCCG	0.101
GGAATCTA	0.0443
GATGAATA	0.242
GCTAATTA	0.279
ACTTATAG	-0.0355
ACATATAC	0.146
CCAGCACG	-0.128
ATGACTAA	0.431
CTATCAAG	0.067
GTTTAATA	0.272
GTAATCTA	0.319
CACAAATA	0.152
GCGTCCCA	-0.121
ATTAGTCA	0.42
GATTTTCA	0.175
GTATAAGA	0.0832
GTTCGTAA	0.192
TAAAAACA	0.246
GGACATAA	0.0711
CATGCTTC	-0.024
GGCGCTGA	-0.124

Sequence	PBM E-score
GATATTCC	0.12
GGAGAAGA	-0.148
AGTGGTAC	0.0484
GCGAATCA	0.173
CGGACTAG	-0.101
AGTTGTGC	0.0195
AAAGCTGT	0.15
GACAAGTA	-0.00588
AGAATTAT	0.197
AAAATTAA	0.138
ACGAAAAT	0.257
GACAGAAA	0.183
CATTAGCA	0.0386
GTAATAAA	0.266
CCGCCTAA	-0.155
CTGTGCCA	-0.119
TACCACAA	0.123
ACTTATTA	0.263
CAAATTAG	0.122
AGAATTAG	0.0612
CTCCTATA	-0.191
GACAAAAA	0.315
ATCAGTTA	0.272
ACTAACAG	0.315
CATAAAGG	0.00277

Sequence	PBM E-score
ACTCTAAG	-0.0616
ATAAAATG	0.276
CTATATTC	0.151
GCGTTAGA	0.0241
ACACATGT	0.0237
CCATATTA	0.24
CCTTTGTA	-0.135
GCTATTAA	0.103
CCTATTAA	0.0368
CTCTCTAA	-0.149
AATAATGA	0.0556
AAACGGAC	-0.155
CTTGGTAA	0.101
AGAATAAT	0.24
CTGTACGA	0.0353
CATCGCAC	-0.0244
ACCCTGCA	0.122
GAAGACCA	-0.105
CGACTCCG	-0.24
ATAGTTAA	0.114
ATAACACG	0.137
CTTTTACC	0.197
ATTTATAA	0.273
CAAAACGA	0.133
CTTACGTA	0.349

Sequence	PBM E-score
CTCCATAA	-0.0865
AGTCATGG	0.0946
ACTATTTC	0.224
CCAACATA	0.305
TAATGATA	0.239
AAATATTG	0.269
AAGTAAAG	0.103
ATAATTAA	0.259
ACGTAAAG	0.184
GCTCCTCC	-0.294
CAGTAATG	0.0685
AATATAAT	0.179
GAGTAATA	0.273
CTTTAATC	0.152
CTGTGTTA	0.162
AAGGTTCC	-0.0546
AGATCCTA	0.0833
AAAATCAA	0.19
CTATTTTA	0.251
ACAACCAT	0.334
AGGGGTTG	-0.134
CACCTGGG	-0.178
ACAATTCC	0.0667
TTAATTAA	0.0675
ACATACCC	0.0479

Sequence	PBM E-score
AGCTTTAA	0.0942
CCTTATGA	0.113
CCTACTAC	-0.17
GTATATCA	0.0881
AGGGAGTC	-0.235
AATCGACT	-0.0232
GCTTACTA	0.237
ATTACTTA	0.257
ATCGTAAG	0.137
AAATTTAC	0.219
ATACCACC	0.086
AATGCATG	0.188
AACCTTCG	0.0416
ATTATAAA	0.231
AATCTCAA	0.134
AAACCCGA	0.261
GACTTTGA	0.00307
GGCGAAAA	0.256
ATTTTTAG	-0.0279
GTTAATAA	0.223
ATCATATC	0.193
TAAAATTA	0.28
AATATCAC	0.222
CATATCAA	0.275
ATCTAAGG	0.0735

Sequence	PBM E-score
AGTGAGTA	0.271
CACGCCTA	-0.1
AATATCTA	0.0725
AATGGAAG	0.105
ATCGAGTC	-0.0569
GTATGAAC	0.0322
TCCATTAA	0.0027
ACGTGTTG	0.0914
GCATTCAA	0.0939
ATATATAT	0.231
CGACCCCA	-0.16
ATTTCTAG	0.083
CCACTTAC	0.257
CAATAGAC	0.111
AGTGCATA	-0.0677
AATCCTGC	0.0275
ATGATTAA	0.274
CATTACAC	0.205
CTCAGCGC	-0.114
